Data on 5 compounds can be found in PubChem BioAssay AID861 (The Scripps Research Institute Molecular Screening Center, 2007).

The term inhibition denotes the relative decrease from the control value, in per cent.

Among all 200,000 compounds or so, about 360 (0.18%) were called active. Only a selection was taken, and actives are over-represented in it overall. Values without a mark were called inactive. Rule as the data show it: active = inhibition above about 25%; inactive = the rest.

The target in the assay is Toll-like receptor 4 (Homo sapiens) + Myeloid differentiation primary response protein MyD88 (Homo sapiens) (UniProt O00206+Q99836). Nature of the assay: disruptors of TLR4 binding to MyD88 – cell-based, HeLa CL3-4, BLA complementation, FRET ratio, primary screen (AID 861).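 Also: 0% = vehicle and 100% = reference inhibitor.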 The conditions noted are these: HeLa CL3-4 TLR4/MyD88 BLA complementation, at 8.4 µM, hits give high values.
Chain of Toll-like receptor 4 (Homo sapiens) + Myeloid differentiation primary response protein MyD88 (Homo sapiens) (O00206 whole entry, looked up): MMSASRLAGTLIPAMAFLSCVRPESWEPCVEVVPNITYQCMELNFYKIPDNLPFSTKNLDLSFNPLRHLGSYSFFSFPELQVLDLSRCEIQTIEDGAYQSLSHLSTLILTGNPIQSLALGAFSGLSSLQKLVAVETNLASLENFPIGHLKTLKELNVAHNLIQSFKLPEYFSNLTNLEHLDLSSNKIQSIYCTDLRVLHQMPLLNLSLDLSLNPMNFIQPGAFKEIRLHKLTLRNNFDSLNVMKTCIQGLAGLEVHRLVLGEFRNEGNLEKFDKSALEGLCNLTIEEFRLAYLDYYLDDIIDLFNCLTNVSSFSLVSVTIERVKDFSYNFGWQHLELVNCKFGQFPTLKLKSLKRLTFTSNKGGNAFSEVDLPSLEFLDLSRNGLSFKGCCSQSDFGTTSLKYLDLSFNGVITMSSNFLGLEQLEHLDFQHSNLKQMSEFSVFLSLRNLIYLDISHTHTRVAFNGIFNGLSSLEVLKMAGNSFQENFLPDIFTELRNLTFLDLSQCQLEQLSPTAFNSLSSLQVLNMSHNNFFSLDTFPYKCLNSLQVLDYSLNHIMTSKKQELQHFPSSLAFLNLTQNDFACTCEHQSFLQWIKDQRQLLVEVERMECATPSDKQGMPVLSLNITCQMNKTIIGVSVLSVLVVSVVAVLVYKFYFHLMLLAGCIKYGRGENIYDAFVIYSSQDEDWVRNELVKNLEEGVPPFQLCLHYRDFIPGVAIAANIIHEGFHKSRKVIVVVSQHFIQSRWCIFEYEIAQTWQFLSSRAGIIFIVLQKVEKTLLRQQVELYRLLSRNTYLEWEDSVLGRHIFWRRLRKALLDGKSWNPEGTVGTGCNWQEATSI
Chain of Toll-like receptor 4 (Homo sapiens) + Myeloid differentiation primary response protein MyD88 (Homo sapiens) (Q99836 whole entry, looked up): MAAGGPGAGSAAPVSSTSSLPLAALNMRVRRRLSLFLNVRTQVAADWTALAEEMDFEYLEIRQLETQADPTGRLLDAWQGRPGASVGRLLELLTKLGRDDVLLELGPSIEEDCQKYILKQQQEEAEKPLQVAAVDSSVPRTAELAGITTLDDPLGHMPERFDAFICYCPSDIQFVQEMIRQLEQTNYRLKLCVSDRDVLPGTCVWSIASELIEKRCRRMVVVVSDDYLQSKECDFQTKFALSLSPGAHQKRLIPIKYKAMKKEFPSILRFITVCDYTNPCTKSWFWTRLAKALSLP
Consider `CN(C)CCCN=Cc1c(O)n(Cc2ccco2)c(=O)[nH]c1=O`, for which the inhibition was -1.36%.

Consider `CC(C)c1ccc(O)c(CN2CCN(c3ccccc3)CC2)c1`, for which the inhibition is -8.07%.

Take `COc1ccc(CN2CCN(c3ccccc3F)CC2)c(OC)c1`: the inhibition was 29.3% (active).

Regarding `CCOc1ccc(C2SCC(=O)Nc3c2c(C)nn3C2CCOC(C)(C)C2)cc1` (stereo not given), the inhibition was -12%.

With `Fc1cccc(F)c1CN1CCN(Cc2c(F)cccc2F)CC1`, the inhibition was 6.5%.
